For 16 compounds, Potency, activity change, negative = inhibition and activity, negative = inhibition results are on record in PubChem BioAssay (NCATS).

The target in assay [1] is Lysosomal acid glucosylceramidase (Homo sapiens) (UniProt P04062). Kind of assay: Glucocerebrosidase-p2 (AID 348; in the data active = potency below about 10 µM; note: potency is the fitted concentration of half-maximal effect). Particulars: purified GBA, blue fluorogenic substrate, 40 min. An outline of the steps: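 Normal human glucocerebrosidase (0.2 nM) with blue fluorogenic substrate (80 uM final) in citrate/phosphate pH 5.9 with 10mM sodium taurocholate, 0.01% tween-20; 40 min RT, NaOH/glycine stop; fluorescence Ex 365/Em 440; AC50 from a titration from 0.6 nM upwards.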
Lysosomal acid glucosylceramidase (Homo sapiens), sequence (P04062 whole entry, looked up): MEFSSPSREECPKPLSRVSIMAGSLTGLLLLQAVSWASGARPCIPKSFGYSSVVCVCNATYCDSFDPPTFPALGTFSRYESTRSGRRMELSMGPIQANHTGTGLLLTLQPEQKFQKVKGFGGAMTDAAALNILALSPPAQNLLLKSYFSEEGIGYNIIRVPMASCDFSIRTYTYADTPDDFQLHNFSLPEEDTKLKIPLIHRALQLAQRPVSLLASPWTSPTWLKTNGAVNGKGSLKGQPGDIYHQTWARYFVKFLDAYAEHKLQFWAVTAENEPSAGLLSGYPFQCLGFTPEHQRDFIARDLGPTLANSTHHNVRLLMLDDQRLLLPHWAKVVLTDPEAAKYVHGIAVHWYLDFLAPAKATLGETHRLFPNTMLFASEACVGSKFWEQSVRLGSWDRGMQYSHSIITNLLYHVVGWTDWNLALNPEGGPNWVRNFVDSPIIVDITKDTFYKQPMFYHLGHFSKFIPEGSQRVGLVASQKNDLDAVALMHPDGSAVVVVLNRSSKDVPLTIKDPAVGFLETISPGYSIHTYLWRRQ

A short description of assay [2]: AP1 Signaling Pathway (AID 357).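 Note: ME-180 reporter cells stimulated with EGF at its EC50 level; % is set by controls: 0 for no effect and ±100 for the full control effect.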 Conditions: ME-180 AP-1-bla reporter, EGF-induced, beta-lactamase ratio, 5 h; at 7.69 µM (top of the series) unless noted. A digest of the protocol:
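Titration-series screen for positive or negative modulators of EC50 EGF-induced signaling in ME-180 cells carrying an AP-1-driven beta-lactamase reporter. After 5 hours at 37 degrees Celsius, CCF4 460nm/530nm emission ratio gave %Activity; AC50 values derived.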

Assay [3] addresses Cytochrome P450 1A2 (Homo sapiens) (UniProt P05177). Briefly: p450-cyp1a2 (AID 410; calls by dose curve; note: potency is the fitted concentration of half-maximal effect;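 for activity change, negative = inhibition: -100% = full effect of reference inhibitor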). Particulars: recombinant CYP1A2, luciferin-ME demethylation, luminescence; series mostly up to 11.4 µM. An outline of the steps: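 20nM CYP1A2, 100uM Luciferin-ME (=Km), 100mM KPO4; cpd 10 min RT; +NADPH regen, 60 min RT; stop/detect 20 min; luminescence. Normalized to furafylline 57 uM = full inhibition.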

The nature of assay [4]: NFAT Signaling Pathway (AID 444).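 Note: carbachol stimulus at about its EC50 of 1 µM final; % is set by controls: 0 for no effect and ±100 for the full control effect.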 Conditions: Jurkat NFAT-bla M1, carbachol, beta-lactamase ratio, 5 h; at 7.69 µM (top of the series) unless noted. A digest of the protocol:
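Read-out: CCF4 FRET ratio (460 nm/530 nm) after 1 h RT dye loading, used for %activity and AC50 from titration series. Cells: Jurkat NFAT-β-lactamase/M1 line, treated with compound plus 1 uM carbachol for 5 h, 37 °C.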

Assay [5] is described as follows: Stat Signaling Pathway (AID 446).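 Note: ME-180 cervical cancer cells given 40 pM IL-6 alongside compound; SIE-controlled beta-lactamase reporter measured as 460/530 nm FRET emission ratio; % is set by controls: 0 for no effect and ±100 for the full control effect.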 Conditions: ME-180 (cervical carcinoma) SIE beta-lactamase reporter, IL-6 stimulated, 5 h; at 7.69 µM (top of the series) unless noted. An outline of the steps:
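FRET read-out (405 nm excitation, 460/530 nm emission) of a beta-lactamase reporter under a STAT-inducible element in ME-180 cervical carcinoma cells. Cells with compound receive 40 pM IL-6 for 5 h. Values are normalised to AC90 stimulation and AC90 JAK-inhibitor controls.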

Assay [6] deals with Glucocorticoid receptor (Homo sapiens) (UniProt P04150). Briefly: GR-GFP Redistribution (AID 450;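 active = compounds whose dose series gives a full or clear partial fitted curve of increased nuclear translocation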; note: potency is the fitted concentration of half-maximal effect). Conditions: U2OS GR-GFP nuclear translocation, laser cytometry, 2 h.
Glucocorticoid receptor (Homo sapiens), sequence (P04150 whole entry, looked up, the tested form may be a part): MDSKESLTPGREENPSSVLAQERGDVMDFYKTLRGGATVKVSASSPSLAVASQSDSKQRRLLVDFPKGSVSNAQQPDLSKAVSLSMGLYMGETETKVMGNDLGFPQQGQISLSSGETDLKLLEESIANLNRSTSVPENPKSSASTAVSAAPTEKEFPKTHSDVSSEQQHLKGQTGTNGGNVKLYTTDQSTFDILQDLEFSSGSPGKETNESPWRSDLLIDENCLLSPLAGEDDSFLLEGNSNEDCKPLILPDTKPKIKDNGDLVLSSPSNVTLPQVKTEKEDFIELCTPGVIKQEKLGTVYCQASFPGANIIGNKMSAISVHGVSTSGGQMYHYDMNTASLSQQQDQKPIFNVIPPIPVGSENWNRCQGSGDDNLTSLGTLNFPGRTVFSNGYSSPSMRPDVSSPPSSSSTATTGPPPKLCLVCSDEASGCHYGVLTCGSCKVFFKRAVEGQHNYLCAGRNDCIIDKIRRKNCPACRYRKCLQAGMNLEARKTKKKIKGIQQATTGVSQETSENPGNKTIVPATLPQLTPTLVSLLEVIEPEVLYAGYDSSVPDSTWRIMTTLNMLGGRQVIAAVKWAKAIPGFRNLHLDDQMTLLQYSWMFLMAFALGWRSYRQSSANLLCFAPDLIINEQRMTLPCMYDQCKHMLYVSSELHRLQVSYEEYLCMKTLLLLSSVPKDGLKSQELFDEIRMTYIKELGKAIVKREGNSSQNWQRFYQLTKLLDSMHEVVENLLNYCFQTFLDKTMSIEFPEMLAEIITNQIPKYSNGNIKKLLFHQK
The target is the same in assay [7]. Briefly: GR-EFC Redistribution (AID 451; calls by dose curve; note: potency is the fitted concentration of half-maximal effect). Conditions: CHO-K1 GR-EFC translocation, beta-gal luminescence, 2 h. An outline of the steps: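 Translocation of GR-ED fusion to nuclear EA restores b-gal, read by luminescence after 1 h room-temperature detection. Engineered CHO-K1 biosensor cells, 1,000/well, exposed 2 h at 37 C to titrations up to 46 uM final.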
The target of assay [8] is Mitogen-activated protein kinase 10 (Mus musculus) (UniProt Q61831). Briefly: JNK3 AlphaScreen Assay (AID 530).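 Note: kinase came from lysate of stimulated human HepG2 cells; signal reports phosphorylation of biotinylated GST-cJun 1-79 at Ser73 with 10 µM ATP; % is set by controls: 0 for no effect and ±100 for the full control effect.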 Conditions: JNK3 lysate, c-Jun phosphorylation; series mostly up to 11.4 µM. A digest of the protocol: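 Kinase buffer: 20 mM Tris-HCl pH 7.6, 10 mM MgCl2, 1 mM DTT, 0.1 mM Na3VO4, 0.01% Tween-20; ATP 10 uM. Substrate biotin-GST-cJun(1-79), enzyme from activated HepG2 lysates. Detection by Ser73 phospho-antibody AlphaScreen.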
In general terms: Bead proximity is the source of the signal in Alpha formats.

Assay [9] concerns the target 3',5'-cyclic-AMP phosphodiesterase 4B (Homo sapiens) (UniProt Q07343). Kind of assay: qHTS Assay for Inhibitors of PDE-IV (AID 607; active = well fitted activation curve with a large enough effect in the main read-out, with a control signal flat, not every such curve was filed as active; note: % of control where 0% means no effect). Conditions: HEK293 ACTOne CNG channel cells, membrane potential fluorescence; series mostly up to 22.9 µM. A digest of the protocol:
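Cell-based read-out of cAMP via a modified cyclic nucleotide-gated channel and membrane potential dye (535/590 nm) in HEK293 cells expressing PDE4 endogenously. Compounds tested up to 22.9 uM final; 100 uM RO 20-1724 reference.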

Unmarked numbers belong to inactive results. Inconclusive results are not listed. Calls of active or inactive are those of the source. Unless noted, calls come from the whole dose curve; as a rule, active = well fitted curve in either direction with a large enough effect (not every such curve was filed as active); inconclusive = small, poorly fitted or top-dose-only effect, or another doubt; inactive = flat fitted curve, though single readings scatter. A value given as a limit tells only on which side of the number the result lay.

3',5'-cyclic-AMP phosphodiesterase 4B (Homo sapiens), sequence (Q07343 whole entry, looked up): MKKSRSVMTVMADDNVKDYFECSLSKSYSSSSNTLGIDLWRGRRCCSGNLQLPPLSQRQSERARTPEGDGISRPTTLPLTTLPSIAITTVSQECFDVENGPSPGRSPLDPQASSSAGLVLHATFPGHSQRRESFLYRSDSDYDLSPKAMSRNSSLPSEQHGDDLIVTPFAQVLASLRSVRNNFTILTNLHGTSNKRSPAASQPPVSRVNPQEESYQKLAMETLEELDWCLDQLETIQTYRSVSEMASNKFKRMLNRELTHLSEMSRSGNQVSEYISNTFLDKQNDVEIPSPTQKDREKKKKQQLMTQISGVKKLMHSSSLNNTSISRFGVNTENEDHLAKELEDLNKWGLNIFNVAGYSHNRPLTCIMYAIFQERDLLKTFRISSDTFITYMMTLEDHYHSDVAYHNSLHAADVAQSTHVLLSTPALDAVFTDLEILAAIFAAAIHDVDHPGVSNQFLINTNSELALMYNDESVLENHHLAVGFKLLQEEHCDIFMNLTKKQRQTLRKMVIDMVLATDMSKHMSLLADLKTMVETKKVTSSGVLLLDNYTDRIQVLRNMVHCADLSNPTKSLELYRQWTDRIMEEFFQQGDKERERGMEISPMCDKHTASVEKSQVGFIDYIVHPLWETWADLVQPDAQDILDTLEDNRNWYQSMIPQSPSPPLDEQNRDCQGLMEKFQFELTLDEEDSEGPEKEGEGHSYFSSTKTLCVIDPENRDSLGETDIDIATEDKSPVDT
Cytochrome P450 1A2 (Homo sapiens), sequence (P05177 whole entry, looked up): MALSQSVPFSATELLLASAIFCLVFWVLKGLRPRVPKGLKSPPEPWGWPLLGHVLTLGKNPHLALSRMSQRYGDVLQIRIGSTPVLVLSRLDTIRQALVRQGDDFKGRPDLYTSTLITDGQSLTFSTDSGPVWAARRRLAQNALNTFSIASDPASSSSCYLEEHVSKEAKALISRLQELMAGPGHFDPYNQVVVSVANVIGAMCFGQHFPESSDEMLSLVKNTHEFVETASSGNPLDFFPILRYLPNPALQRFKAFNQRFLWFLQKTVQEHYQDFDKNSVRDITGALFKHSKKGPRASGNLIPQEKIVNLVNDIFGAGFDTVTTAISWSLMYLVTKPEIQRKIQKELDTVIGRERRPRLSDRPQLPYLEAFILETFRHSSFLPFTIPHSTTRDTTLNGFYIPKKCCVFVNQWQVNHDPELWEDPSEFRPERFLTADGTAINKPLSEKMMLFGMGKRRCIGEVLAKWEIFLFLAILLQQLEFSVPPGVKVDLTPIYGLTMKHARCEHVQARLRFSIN

Turning to `O=S(=O)(O)[C@@H](c1ccccc1)[C@@H](O)c1ccccc1`, the Potency is greater than 11.4 µM in [1], greater than 46 µM in assay [6] and greater than 9.22 µM in assay [7]. The activity change, negative = inhibition is 1.17% in assay [2], -13.9% [at 2.29 µM] in assay [3] and 8.34% in [4]. For the same compound, the activity, negative = inhibition in assay [5] was 8.88%. Further, the Potency result in assay [8] and in assay [9] was “inactive” in each case.
`O=C(O)c1cc(=O)[nH]c(SCc2ccccc2)n1`: the values for the Potency in assay [1], in assay [6] and in assay [7] were greater than 11.4 µM, greater than 46 µM and greater than 9.22 µM, respectively. The activity change, negative = inhibition in assay [2] was 12.1%; in [4], -27.5%. The Potency entry in [3], in assay [8] and in assay [9] was “inactive” in each case. In [5], the activity, negative = inhibition was 0.79%.
As to `Cc1cc(=O)oc2c(OS(C)(=O)=O)c(OS(C)(=O)=O)ccc12`, the Potency in assay [1] is greater than 11.4 µM; in assay [3] it was 0.794 µM (active); in assay [6] it was greater than 46 µM; in [7] it was greater than 9.22 µM. The activity change, negative = inhibition in [2] was -3.34%; in [4] it was 5.12%. Also, the activity, negative = inhibition in assay [5] is 4.16%. Besides, the Potency entry in assay [8] and in assay [9] was “inactive” each time.
As for `CC[C@H](CN(C)C)C(=O)c1ccco1`, the Potency was greater than 11.4 µM in [1], greater than 46 µM in assay [6] and greater than 9.22 µM in assay [7]. Further, the values for the activity change, negative = inhibition in assay [2] and in assay [4] were 3.81% and -14.2%, respectively. The Potency result in assay [3], in assay [8] and in [9] was “inactive” in each case. Moreover, the activity, negative = inhibition in [5] is -1.8%.
As for `O=C(Nc1nn[nH]n1)c1nc(-c2ccccc2)cc(=O)[nH]1`, the Potency was greater than 11.4 µM in assay [1], 3.98 µM (active) in [3], greater than 46 µM in assay [6] and greater than 9.22 µM in [7]. Moreover, the activity change, negative = inhibition in [2] was 2.85%; in assay [4] it was 0.574%. Besides, the activity, negative = inhibition in assay [5] was -4.08%. The Potency entry in assay [8] and in assay [9] was “inactive” each time.
As to `Nc1ccn([C@@H]2O[C@H](COC(=O)C34CC5CC(CC(C5)C3)C4)[C@@H](O)[C@@H]2O)c(=O)n1`, the Potency was greater than 11.4 µM in [1], greater than 46 µM in [6] and greater than 9.22 µM in [7]. Further, the activity change, negative = inhibition in [2] was 9.17%; in [3] it was -18.7% [at 2.29 µM]; in assay [4], 16.8%. In addition, in assay [5], the activity, negative = inhibition was -0.882%. In addition, the Potency entry in assay [8] and in assay [9] was “inactive” in each case.
Consider `O=S(O)O.O=S(O)O.[Co].[NH2-].[NH2-].[NH2-].[NH2-]`, for which the results for the Potency in [1], in [6] and in assay [7] were greater than 11.4 µM, greater than 46 µM and greater than 9.22 µM, respectively. Also, the figures for the activity change, negative = inhibition in assay [2] and in assay [4] were -7.83% and 15.9%, respectively. For the same compound, the Potency entry in [3], in assay [8] and in assay [9] was “inactive” throughout. Moreover, the activity, negative = inhibition in assay [5] was 26%.
Turning to `O=C(O)[C@H](Cc1cc(I)c(O)c(I)c1)C1CCCCC1`, the Potency in assay [1] is greater than 11.4 µM; in [6] it was greater than 46 µM; in [7] it was greater than 9.22 µM. The activity change, negative = inhibition in assay [2] is -29.2%; in assay [3], -8.8% [at 2.29 µM]; in assay [4], 1.46%. Further, the activity, negative = inhibition in assay [5] is -16%. Also, the Potency entry in [8] and in [9] was “inactive” throughout.
For `CC(C)C(=O)Cc1ccc2ccccc2n1`, the Potency in [1] was greater than 11.4 µM; in assay [3], 3.16 µM (active); in [6], greater than 46 µM; in [7], greater than 9.22 µM. In addition, the activity change, negative = inhibition was -4.8% in assay [2] and 12.2% in [4]. Besides, the activity, negative = inhibition in assay [5] was 3.27%. The Potency result in assay [8] and in assay [9] was “inactive” in each case.
Take `Oc1c(Cl)cc(CN(Cc2cc(Cl)c(O)c(Cl)c2)C2CCCCC2)cc1Cl`: the results for the Potency in assay [1], in assay [6] and in assay [7] were greater than 11.4 µM, greater than 46 µM and greater than 9.22 µM, respectively. Besides, the activity change, negative = inhibition in assay [2] is 4.05%; in assay [3] it was 11.3% [at 2.29 µM]; in [4], 1.82%. For the same compound, the activity, negative = inhibition in assay [5] is -25.8%. Besides, the Potency result in assay [8] and in assay [9] was “inactive” each time.
As to `C[C@@](N)(Cc1c[nH]c2ccccc12)C(=O)O`, the Potency in assay [1] is greater than 11.4 µM; in assay [6], greater than 46 µM; in assay [7], greater than 9.22 µM. The activity change, negative = inhibition is 13.6% in assay [2] and -4.57% in assay [4]. In addition, the Potency entry in assay [3], in [8] and in assay [9] was “inactive” each time. For the same compound, the activity, negative = inhibition in [5] is 10.9%.
For the compound `NCc1nnn(Cc2ccccc2)c1N`, the Potency is greater than 11.4 µM in [1], greater than 46 µM in [6] and greater than 9.22 µM in assay [7]. Further, the results for the activity change, negative = inhibition in [2] and in [4] were 2.56% and 19.4%, respectively. Further, the Potency entry in [3], in assay [8] and in [9] was “inactive” each time. The activity, negative = inhibition in [5] was -5.08%.
With `O=C(O)[C@H](CCc1ccccn1)c1ccccc1`, the figures for the Potency in [1], in [6] and in [7] were greater than 11.4 µM, greater than 46 µM and greater than 9.22 µM, respectively. The activity change, negative = inhibition in [2] is -0.682%; in [4], -1.01%. Also, the Potency entry in [3], in [8] and in assay [9] was “inactive” throughout. Also, the activity, negative = inhibition in assay [5] is 0.534%.
`CN(C)CCCNc1ncnc2nc[nH]c12`: the Potency in [1] was greater than 11.4 µM; in [6] it was greater than 46 µM; in [7], greater than 9.22 µM. The activity change, negative = inhibition in assay [2] was -0.851%; in assay [4], -10.5%. The Potency result in [3], in assay [8] and in assay [9] was “inactive” in each case. The activity, negative = inhibition in [5] was 3.41%.
For the compound `C[C@H](CCC(=O)O)[C@H]1CC[C@]2(C)[C@@H]3C(=O)C[C@H]4C(C)(C)[C@@H](O)CC[C@]4(C)[C@H]3C(=O)C[C@@]12C`, the Potency in assay [1] is greater than 11.4 µM; in assay [6], greater than 46 µM; in [7], greater than 9.22 µM. In addition, the activity change, negative = inhibition in assay [2] was 4.2%; in assay [4], 21.4%. Moreover, the Potency entry in assay [3], in [8] and in assay [9] was “inactive” in each case. Further, the activity, negative = inhibition in assay [5] was 8.37%.
Regarding `O=C(O)c1cc(-c2ccc3cc4c(cc3c2)OCO4)nc2ccccc12`, the Potency in assay [1] was greater than 11.4 µM; in assay [3], 3.16 µM (active); in [6], greater than 46 µM; in [7], greater than 9.22 µM. Also, the results for the activity change, negative = inhibition in assay [2] and in assay [4] were -11% and -22.2%, respectively. In [5], the activity, negative = inhibition is -8.03%. Moreover, the Potency entry in [8] and in assay [9] was “inactive” throughout.
